The record followed here is PubChem BioAssay AID720697 (Broad Institute, 2013).

Potency and affinity values are given separately. Inconclusive results are not listed. Values without a mark were called inactive.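 The calls were made as follows: active = signal loss with fitted half-maximal concentration at or below twice the top valid tested dose in every test run; inconclusive = runs disagree, flat 30 to 70% signal loss, or poor fit; inactive = all runs flat, opposite direction, or potency beyond limit.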

The assay can be described thus: general mammalian cell viability loss – inhibitor set, cherry-pick, set 2, cytotoxicity control for miR-122 modulator project, dose response (AID 720697).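 Also: 0% = median of neutral control wells and -100% = MG132 positive control wells.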 As to conditions: HEK293T viability, CellTiter-Glo luminescence, 48 h; series mostly up to 26 µM; activity change, negative = cytotoxicity: at the top concentration. For orientation: Cellular ATP, detected with luciferase, serves as a proxy for viable cell number.
In the case of `CCCNC(=O)Nc1ccc2c(c1)OC[C@H](C)N(CCC)C[C@H](C)[C@H](OC)CN(C)C2=O`, the “activity change, negative = cytotoxicity” value is 31.9%. Consider `CN1C(=O)c2cc(NC(=O)c3ccc(C(F)(F)F)cc3)ccc2OC[C@H]2O[C@H](CC(=O)O)CC[C@@H]21`, for which the “activity change, negative = cytotoxicity” value was 133%. Next, `CN1C(=O)c2cc(NC(=O)c3cccs3)ccc2OC[C@@H]2O[C@H](CC(=O)NCCN3CCCCC3)CC[C@H]21`: 61.8%. The result for `O=C(c1cccnc1)N1C[C@H]2[C@@H](c3ccccc31)[C@H](CO)N2C(=O)Nc1ccccc1Cl` reads 136% [at 23.5 µM]; that for `CO[C@@H]1CN(C)C(=O)c2cc(NC(=O)Nc3ccc(Cl)c(Cl)c3)ccc2OC[C@H](C)NC[C@H]1C`, 31.4%; that for `COc1cccc(-c2ccc3c(c2)O[C@H](CN(C)C(=O)C2CCOCC2)[C@H](C)CN([C@@H](C)CO)S3(=O)=O)c1`, 53%. Next, `COCC(=O)N(C[C@@H]1N[C@H](CO)[C@H]1c1ccc(C2=CCCC2)cc1)C(C)C`: 119%; `C[C@@H]1CN([C@@H](C)CO)C(=O)Cc2cc(NC(=O)C3CCCCC3)ccc2O[C@H]1CN(C)Cc1ccc(-c2ccccc2)cc1`: -20.5% [at 23.5 µM]; `CN1C(=O)c2cc(NC(=O)c3cccs3)ccc2OC[C@@H]2O[C@@H](CC(=O)NCCN3CCCCC3)CC[C@@H]21`: 36.2% [at 23.5 µM]. On to `COc1cccc(C(=O)N2C[C@H]3[C@@H](c4ccccc42)[C@H](CO)N3C(C)=O)c1`, for which the “activity change, negative = cytotoxicity” value was 59.5%. For `C/C=C/c1ccc([C@@H]2[C@@H](CN(C)C(=O)CC)N(C(=O)NC(C)C)[C@H]2CO)cc1`, the “activity change, negative = cytotoxicity” value is 128%. Next, `O=C(CNCCC1=CCCCC1)Nc1ccccc1N1CCCCCC1`: -14.3%. In the case of `CCC(=O)N1[C@@H](CO)[C@@H](c2ccccc2)[C@@H]1CN(C(C)C)S(C)(=O)=O`, the “activity change, negative = cytotoxicity” value is 141%. Next, `CN1C(=O)c2cc(NC(=O)c3cccc(F)c3)ccc2OC[C@@H]2O[C@@H](CC(=O)O)CC[C@H]21`: 97.3% [at 23.5 µM]; `CC(=O)N(C[C@@H]1N[C@@H](CO)[C@H]1c1ccc(-c2ccccc2)cc1)C(C)C`: 51.5%; `O=C(c1cccc(F)c1)N1C[C@@H]2[C@H](c3ccccc31)[C@H](CO)N2C(=O)Cc1ccccc1`: -34.4%. Turning to `CCCC#Cc1ccc2c(c1)O[C@H](CN(C)C(=O)COC)[C@H](C)CN([C@@H](C)CO)S2(=O)=O`, the “activity change, negative = cytotoxicity” value was 19%.

As to `Cc1cc(C)n(C(=O)Cn2nc(C)c(Br)c2C)n1`, the “activity change, negative = cytotoxicity” value is 1.02%.

For `Cc1ccc(S(=O)(=O)NCCCNS(C)(=O)=O)cc1`, the “activity change, negative = cytotoxicity” value was -34.2%.

In the case of `CCC(=O)N(C)C[C@@H]1[C@H](c2ccc(-c3ccccc3F)cc2)[C@H](CO)N1C(C)=O`, the “activity change, negative = cytotoxicity” value is 5.59%.

In the case of `COCCN(C[C@@H]1[C@H](c2ccccc2)[C@@H](CO)N1C(=O)C1CCC1)C(C)=O`, the “activity change, negative = cytotoxicity” value was 134% [at 23.5 µM].

`C[C@H]1CN([C@@H](C)CO)C(=O)c2cc(C#Cc3cccnc3)cnc2O[C@H]1CN(C)S(=O)(=O)c1ccccc1F`: the “activity change, negative = cytotoxicity” value is 38.2%. Take `CC(=O)Nc1ccc2c(c1)C(=O)N(C)[C@H]1CC[C@H](CC(=O)Nc3ccccc3Cl)O[C@@H]1CO2`: the “activity change, negative = cytotoxicity” value is 111%. Take `COc1cccc(NC(=O)N2[C@H](CO)[C@@H](c3ccccc3)[C@H]2CNCC(C)C)c1`: the “activity change, negative = cytotoxicity” value is -37.2%. With `COCC(=O)Nc1ccc2c(c1)C(=O)N(C)[C@@H]1CC[C@@H](CC(=O)NC3CCCC3)O[C@@H]1CO2`, the “activity change, negative = cytotoxicity” value was 69.4% [at 23.5 µM]. The result for `CN1C(=O)c2cc(NC(=O)c3cccs3)ccc2OC[C@@H]2O[C@@H](CC(=O)O)CC[C@@H]21` reads 37.2%; that for `C/C=C/c1ccc2c(c1)O[C@H](CN(C)C(=O)NCCC)[C@H](C)CN([C@@H](C)CO)S2(=O)=O`, 152%.
